Data: PubChem BioAssay (NCI)
The panel holds about 83,000 compounds, 20% with a hit somewhere; the sample as a whole holds those more often.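 The test compound was applied at a single concentration to cells in 96-well plates for 48 hours, and percent growth was recorded.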 Unmarked numbers belong to inactive results. Active and inactive are the calls of the source. Rule for the calls: active = growth percent below 10; inactive = the rest.

Columns and labels:
Assay in all cases: NCI-60 one-dose screen, 48 h (100 = growth as untreated, 0 = no growth, -100 = all killed)
Details in all cases: 10 µM unless noted
HCT-15 colon = test system: HCT-15 colon
HT29 colon = test system: HT29 colon
SNB-75 CNS = test system: SNB-75 CNS
SNB-19 CNS = test system: SNB-19 CNS
U251 CNS = test system: U251 CNS
PC-3 prostate = test system: PC-3 prostate
SK-MEL-5 melanoma = test system: SK-MEL-5 melanoma
UACC-62 melanoma = test system: UACC-62 melanoma
LOX IMVI melanoma = test system: LOX IMVI melanoma
SK-MEL-28 melanoma = test system: SK-MEL-28 melanoma
SK-MEL-2 melanoma = test system: SK-MEL-2 melanoma
SN12C renal = test system: SN12C renal
UO-31 renal = test system: UO-31 renal
TK-10 renal = test system: TK-10 renal
ACHN renal = test system: ACHN renal
CAKI-1 renal = test system: CAKI-1 renal
A498 renal = test system: A498 renal
CCRF-CEM leukemia = test system: CCRF-CEM leukemia
MOLT-4 leukemia = test system: MOLT-4 leukemia

Compound | growth (HCT-15 colon) | growth (HT29 colon) | growth (SNB-75 CNS) | growth (SNB-19 CNS) [%] | growth (U251 CNS) | growth (PC-3 prostate) | growth (SK-MEL-5 melanoma) | growth (UACC-62 melanoma) [%] | growth (LOX IMVI melanoma) | growth (SK-MEL-28 melanoma) [%] | growth (SK-MEL-2 melanoma) | growth (SN12C renal) [%] | growth (UO-31 renal) [%] | growth (TK-10 renal) | growth (ACHN renal) [%] | growth (CAKI-1 renal) | growth (A498 renal) | growth (CCRF-CEM leukemia) | growth (MOLT-4 leukemia)
COc1cc(-c2n[nH]nc2-c2ccc3c(c2)OCCO3)cc(OC)c1OC | 6.81% (active) | -12.7% (active) | 25.4% | 42.6 | -27.3% (active) | 16.5% | -39.5% (active) | 27 | 15.2% | 38.9 | 26.6% | 31 | 27.1 | 52.4% | 12.3 | 18.4% | -14.6% (active) | 5.78% (active) | 5.49% (active)
COc1ccc(NC(=O)CSc2nc3ccccc3c(=O)n2Cc2cc(OC)c(OC)c(OC)c2)cc1 | 89.5% | 110% | 66.3% | 95.8 | 97.7% | 85.1% | 87.5% | 74.2 | 94.5% | 94 | 93% | 79.6 | 73.5 | 96.5% | 80.6 | 95.6% | 87.1% | 90.1% | 68.8%
COc1ccc(/C=C/c2nc(N3CCOCC3)c3nc(Cl)c(Cl)cc3n2)cc1OC | 97.5% | 97.4% | 88.3% | 102 | 103% | 102% | 103% | 101 | 97.2% | 109 | 99.1% | 98.3 | 108 | 104% | 100 | 93.7% | 93.7% | 99.3% | 87.6%
Cc1ccc(Cn2c(-c3cccs3)nc3ccccc32)cc1 | 81.7% | 92.7% | 62.2% | 95.1 | 85.5% | 72.2% | 82.4% | 85.4 | 82.5% | 111 | 101% | 98.6 | 59.5 | 89.8% | 86.4 | 86.3% | 80.2% | 90.3% | 93.2%
CC(C(=O)n1cc(-c2ccccc2)c(-c2ccccc2)c1)c1ccccc1 (stereo not drawn) | 112% | 107% | 92.9% | 102 | 91.1% | 95.9% | 99.1% | 106 | 97.8% | 112 | 104% | 108 | 88.6 | 98.8% | 115 | 91.6% | 99.8% | 103% | 102%
CCCCCCCCCCn1cc[n+](C)c1 | 82% | 12.3% | -10.6% (active) | 45.5 | 21.7% | 6.6% (active) | -33.1% (active) | 31.1 | 23.9% | 34.9 | 13.1% | 19.4 | 65.7 | -1.53% (active) | 45 | 28.8% | 12.4% | 111% | 78.6%
COc1ccc(/C=C/c2nc(N3CCOCC3)c3cc(F)c(F)cc3n2)cc1OC | 36.3% | 42.4% | 54.8% | 45.3 | 41.5% | 8.26% (active) | -18.1% (active) | 41.1 | 36.4% | 52.4 | 43.3% | 33.4 | 20.1 | 28.8% | 33.1 | 28.1% | 45.5% | 35.8% | 6.52% (active)
COc1cc(CNC(=O)CCSc2nc3ccccc3c(=O)n2Cc2cc(OC)c(OC)c(OC)c2)cc(OC)c1OC | 17.7% | 12.9% | 17.9% | 56 | 38.3% | 49.5% | 12.6% | 36.3 | 44.6% | 55.8 | -9.25% (active) | 50.7 | 47.2 | 62% | 48.9 | 34.3% | 21.7% | 35.5% | 18.8%
Cc1ccc(Cn2c(-c3nonc3N)nc3ccccc32)cc1 | 50.5% | 46.3% | 57.4% | 91 | 77.5% | 72.2% | 76.2% | 77.7 | 71.7% | 90 | 78.2% | 96.3 | 66.2 | 90.4% | 92.3 | 69.7% | 40.4% | 67.2% | 56.2%
Clc1nc2ccccc2nc1CI | 74.9% | 117% | 89.2% | 103 | 113% | 89.6% | 83% | 100 | 8.23% (active) | 103 | 64.3% | 54.3 | 69.2 | 166% | 92.1 | 97.8% | 120% | -4.61% (active) | 20.2%
Oc1ccc(Cl)cc1-c1cc(-c2ccc(Cl)cc2)n[nH]1 | 25% | 103% | 59.1% | 81.2 | 59.3% | 45.6% | 70.9% | 64 | 58.2% | 87.6 | 90.7% | 61.5 | 29 | 102% | 52.8 | 47.7% | 84.3% | 36.7% | 39.5%
Cc1cc(Nc2nc(-c3ccc(F)cc3)nc3ccccc23)n[nH]1 | 33.9% | 22.5% | -21% (active) | 80.2 | 88.4% | 56.5% | 73.7% | 40.8 | 32.6% | 56.3 | 27.7% | 61.6 | 32 | 32.6% | 39.4 | -7.57% (active) | 1.89% (active) | 44.5% | 64.1%
COC(=O)C(CC(=O)c1ccc(-c2ccccc2)cc1)c1ccccc1 (stereo not drawn) | 31.3% | 6.34% (active) | 72.5% | 75.5 | 71.1% | 64.4% | 45.5% | 51.3 | 44.9% | 70.9 | 69.4% | 64.2 | 53.8 | 68% | 41.3 | 44.3% | 41.7% | 49.4% | 47.3%
COc1ccc(S(=O)(=O)N2CCN(c3cc4c(cc3F)c(=O)c(C(=O)O)cn4C3CC3)CC2)c(OC)c1 | 97.2% | 113% | 85.7% | 89.5 | 102% | 99.1% | 82.6% | 84.4 | 61.7% | 101 | 105% | 90.7 | 53.2 | 96.8% | 94.9 | 81.8% | 75.1% | 86.5% | 69.3%
Nc1c(C(=O)Nc2ccccc2)sc2nc3c(cc12)CCC3 | 55.7% | 88% | 65.5% | 85.1 | 70.9% | 81% | 68.7% | 69.8 | 89.1% | 80.4 | 86% | 85 | 80.9 | 96% | 96 | 81.5% | 80.7% | 89.7% | 90.3%
Cc1nc2sccn2c1-c1csc(Nc2ccccc2Cl)n1 | 34.2% | 15.4% | 56.9% | 65.6 | 42.1% | 53.5% | 11.5% | 46.7 | 45.5% | 65.6 | 33.9% | 57.1 | 42.4 | 61% | 58.9 | 34.6% | 31.5% | 48.6% | 17%
COc1cc(OC)cc(-c2n[nH]nc2-c2ccc3c(c2)OCO3)c1 | 25.7% | 1% (active) | -8.14% (active) | 45.1 | 7.92% (active) | 19.4% | 20.2% | 27.5 | 34.4% | 32 | 14.4% | 49.1 | 44.9 | 59.5% | 42.7 | 36.5% | -1.56% (active) | 10.4% | 31.3%
